Mdm2 MdmX PPI = human Mdm2/MdmX binding inhibition. SaOS-2 split-luciferase Mdm2/MdmX complementation, luminescence. hit rate 3% among 330,000. O15151+Q00987. inhibition, % at 8 µM;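 active means inhibition of at least 50% at 8 µM in the primary screen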
Target sequence (O15151 whole entry, looked up): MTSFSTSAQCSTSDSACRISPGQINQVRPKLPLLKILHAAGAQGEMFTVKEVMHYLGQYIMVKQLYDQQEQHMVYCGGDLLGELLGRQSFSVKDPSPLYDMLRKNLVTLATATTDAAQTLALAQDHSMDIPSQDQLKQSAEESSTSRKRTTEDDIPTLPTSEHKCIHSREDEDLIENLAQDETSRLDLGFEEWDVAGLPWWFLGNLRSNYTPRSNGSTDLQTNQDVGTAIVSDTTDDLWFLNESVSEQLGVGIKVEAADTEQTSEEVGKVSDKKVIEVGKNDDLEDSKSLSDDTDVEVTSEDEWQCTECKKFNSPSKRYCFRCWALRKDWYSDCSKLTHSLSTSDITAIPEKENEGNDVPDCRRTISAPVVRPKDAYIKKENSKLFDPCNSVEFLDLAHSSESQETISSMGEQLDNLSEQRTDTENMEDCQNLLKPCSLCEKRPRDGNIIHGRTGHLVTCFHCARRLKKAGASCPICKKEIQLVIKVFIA
Target sequence (Q00987 whole entry, looked up): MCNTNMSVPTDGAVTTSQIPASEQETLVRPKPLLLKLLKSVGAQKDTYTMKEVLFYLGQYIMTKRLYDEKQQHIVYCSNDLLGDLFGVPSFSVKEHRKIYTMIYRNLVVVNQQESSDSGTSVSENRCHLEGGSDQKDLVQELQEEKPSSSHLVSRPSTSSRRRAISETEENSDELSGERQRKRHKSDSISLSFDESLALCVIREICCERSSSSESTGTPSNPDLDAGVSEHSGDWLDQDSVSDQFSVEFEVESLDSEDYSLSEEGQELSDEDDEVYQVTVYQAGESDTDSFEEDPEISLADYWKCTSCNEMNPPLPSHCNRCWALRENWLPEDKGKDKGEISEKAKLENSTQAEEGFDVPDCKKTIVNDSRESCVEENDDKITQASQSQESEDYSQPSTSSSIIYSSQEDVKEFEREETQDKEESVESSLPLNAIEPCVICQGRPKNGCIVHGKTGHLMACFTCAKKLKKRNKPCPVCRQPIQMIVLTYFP
Calb FLC = C. albicans growth modulation with fluconazole; C. albicans CaCi-2 (fluconazole-resistant clinical isolate) + fluconazole, Alamar Blue growth, 48 h; growth inhibition, % (test concentration not listed); hit rate 0.57% among 300,000;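 active means growth inhibition above about 58% in most replicates, limit read from the data, passing the limit was not always enough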;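 further: all wells also contain fluconazole at 8 µg/ml as a sub-toxic cotreatment; 0% = median of DMSO wells and 100% = median of geldanamycin control wells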
CSC inhib = cancer stem cell inhibition. cancer stem cell-like cells viability, luminescence. hit rate 1.1% among 300,000. inhibition, % at 7.5 µM; in the data active means inhibition above about 75%; tested in HMLE shEcad cells
Beta cell apopt = blocks beta cell apoptosis; AID 435005; protection from apoptosis, % (no concentration beside the values); hit rate 0.8% among 300,000; INS-1E cytokine-induced death, ATP luminescence, 48 h; percent of positive-control rescue, neutral wells zero;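 active means Every replicate reaches about 75%, or at least half do and their mean reaches it too, limit read from the data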;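 further: 0% = cytokine-treated negative control wells and 100% = positive control rescue; higher means more ATP so stronger rescue from cytokine killing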
MPTP block = permeability transition pore inhibition; isolated mouse mitochondria, Ca2+ swelling absorbance, 30 min; inhibition, % at 10 µM; hit rate 1.4% among 360,000;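 active means inhibition of 50% or more, scaled per plate between neutral and stimulator controls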;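 further: 0% = DMSO wells given calcium and 100% = 1 mM EGTA wells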
Numbers without * were called inactive. In the library only some 4.8% were active in any assay of this set; here they are far more common.

Results for Cn1c(=O)c2nc(NCc3ccccc3)sc2n(C)c1=O ?
MPTP block: -0.5

How did O=C(CCS(=O)(=O)c1ccccc1)Nc1nnc(C(F)(F)F)s1 do in these assays?
Mdm2 MdmX PPI: -8.5; Calb FLC: 97.0*; CSC inhib: 10.0; Beta cell apopt: -2.8; MPTP block: 0.6

How did CC(C)N1CCN(Cc2ccc(OCc3ccccc3)cc2)CC1CCO (stereo unspecified) do in these assays?
Mdm2 MdmX PPI: 20.7; Calb FLC: 1.0; CSC inhib: 77.0*; Beta cell apopt: 6.6; MPTP block: 5.3

How did Cc1ccc(C(=O)Nc2ncc(Cc3ccccc3)s2)o1 do in these assays?
Mdm2 MdmX PPI: -104.3; Calb FLC: -0.7; CSC inhib: 96.8*; MPTP block: -3.9

How did c1cnc(N2CCN(Cc3c[nH]c4ccccc34)CC2)nc1 do in these assays?
Mdm2 MdmX PPI: 3.7; Calb FLC: 16.3; CSC inhib: -21.8; Beta cell apopt: 105.8*; MPTP block: -0.2

What do the screens show for `CC(CC(=O)N1CCN(c2cccc(Cl)c2)CC1)S(=O)(=O)c1ccc2c(c1)NC(=O)CO2` (stereo unspecified)?
Mdm2 MdmX PPI: -2.5; Calb FLC: -8.2; CSC inhib: -8.1; Beta cell apopt: 80.4*; MPTP block: 30.1

What do the screens show for `C#CCOCCOCCOCCNc1nc(N2CCN(C(=O)CCCCCCCCCCNC(=O)[C@H]([C@@H](C)CC)n3cc(CCCCN=C(N)N)nn3)CC2)nc(N2CCN(C(=O)CCCCCCCCCCNC(=O)[C@H](CO)n3cc(CCCCCN)nn3)CC2)n1`?
Mdm2 MdmX PPI: 4.1; CSC inhib: 18.4; Beta cell apopt: 108.0*; MPTP block: 19.9

Results for COC(=O)C1CCN(C(=O)c2cc(-c3ccc(Cl)s3)nc3ccccc23)CC1 ?
Mdm2 MdmX PPI: 40.2; Beta cell apopt: 100.8*; MPTP block: 1.0

Results for Cc1cc(C)c(S(=O)(=O)Nc2nnc(C3CCCCC3)s2)c(C)c1 ?
Mdm2 MdmX PPI: -4.1; CSC inhib: 17.1; Beta cell apopt: -2.5; MPTP block: 2.2

Results for CNC(=O)NC(=O)C(C)OC(=O)c1c2c(nc3ccccc13)/C(=C/c1cccs1)CC2 (stereo unspecified) ?
Mdm2 MdmX PPI: -1.0; Calb FLC: 4.9; CSC inhib: 93.5*; Beta cell apopt: -4.0; MPTP block: -17.1

Results for O=C(NC(=S)Nc1cccc(Cl)c1N1CCCCC1)c1ccco1 ?
Mdm2 MdmX PPI: 12.6; Calb FLC: -4.3; CSC inhib: 77.2*; Beta cell apopt: 7.9; MPTP block: 14.5

What do the screens show for `COc1ccc(-c2c(C)c3ccc(O)cc3oc2=O)cc1`?
Mdm2 MdmX PPI: 26.4; Calb FLC: 6.4; CSC inhib: 12.4; Beta cell apopt: 7.5; MPTP block: 0.8

Results for O=C(COc1ccc(-c2ccccc2)cc1)N/N=C/c1cc(O)ccc1Br ?
Mdm2 MdmX PPI: 10.7; Calb FLC: 2.8; CSC inhib: 89.1*; Beta cell apopt: 0.4; MPTP block: 13.3

Results for O=S1(=O)N=C(N2CCOCC2)c2ccccc21 ?
Mdm2 MdmX PPI: 3.8; Calb FLC: 3.2; CSC inhib: 11.2; Beta cell apopt: 2.0; MPTP block: 0.3

What do the screens show for `O=C(Nc1ccc(OC(F)F)cc1)c1ncc(Cl)c(Cl)c1Cl`?
Mdm2 MdmX PPI: 4.1; Calb FLC: 3.7; CSC inhib: 12.6; Beta cell apopt: 3.9; MPTP block: -1.4

How did Cc1ccc(S(=O)(=O)N2CCN(c3ncnc4scc(-c5ccccc5)c34)CC2)cc1 do in these assays?
Mdm2 MdmX PPI: -10.2; CSC inhib: 20.7; Beta cell apopt: 14.6; MPTP block: -0.5

What do the screens show for `O=C(CN(c1ccc(Cl)cc1)S(=O)(=O)c1ccc(Cl)c([N+](=O)[O-])c1)NCCc1ccc(F)cc1`?
Mdm2 MdmX PPI: 9.1; Calb FLC: -5.8; CSC inhib: 81.8*; Beta cell apopt: 2.6; MPTP block: 37.2

Results for COc1ccc(C(=O)N2CCCC(c3cc(C(=O)NCc4cccnc4)no3)C2)cc1 (stereo unspecified) ?
MPTP block: 0.7

How did Cc1ccc(OCC(=O)NNC(=O)c2cc(S(=O)(=O)N(C)C)ccc2N2CCCC2)cc1 do in these assays?
MPTP block: 2.0

Results for CCOC(=O)C1=CCC(c2ccc(N(CC)CC)cc2)N(S(=O)(=O)c2ccc(C)cc2)C1c1ccc([N+](=O)[O-])cc1 (stereo unspecified) ?
MPTP block: 1.0

Results for COCCn1c(SCC(=O)Nc2cc(C)on2)nc2c([nH]c3ccccc32)c1=O ?
MPTP block: -0.2

What do the screens show for `CC1(C(=O)NCCc2ccccc2)Cc2c(-c3ccccc3)ccnc2O1` (stereo unspecified)?
MPTP block: 0.3

How did O=C(CSCc1cccc(Br)c1)N/N=C/c1ccc2c(c1)OCO2 do in these assays?
Mdm2 MdmX PPI: 29.4; Calb FLC: -10.9; CSC inhib: 100.3*; Beta cell apopt: -1.1; MPTP block: 4.8

How did COc1cc(C(=O)C(=O)N2CCN(c3ccccc3)CC2)cc(OC)c1OC do in these assays?
MPTP block: 0.6

How did O=C(Nc1nnc(-c2ccc(F)cc2)o1)c1cccc([N+](=O)[O-])c1 do in these assays?
Mdm2 MdmX PPI: 40.2; Calb FLC: 91.1*; CSC inhib: 62.2; Beta cell apopt: 14.1; MPTP block: -4.0

Results for Cc1cccc(-c2noc(C(C)NC(=O)c3ccco3)n2)c1 (stereo unspecified) ?
Mdm2 MdmX PPI: 21.3; Calb FLC: 3.5; CSC inhib: 14.0; Beta cell apopt: 0.1; MPTP block: 0.2

Results for N#CC1=C2SC=C(c3ccc(Br)cc3)N2CCCC1=O ?
Mdm2 MdmX PPI: -167.6; Calb FLC: 24.7; CSC inhib: 86.2*; Beta cell apopt: 12.9; MPTP block: 0.1

Results for Cn1nc(C2CC2)cc1NC(=O)C1(C)CCN1C(=O)c1ccccc1CCc1ccccc1 (stereo unspecified) ?
MPTP block: -0.4

How did O=C(Nc1nnc(C2=COCCO2)o1)c1cccc([N+](=O)[O-])c1 do in these assays?
Mdm2 MdmX PPI: -14.7; Calb FLC: 0.9; CSC inhib: 9.1; MPTP block: -1.0

How did CCN1C(=O)[C@H]2[C@@H](c3ccc(C)cc3)N3C(=O)N(c4cccc(C)c4)C(=O)[C@@]3(Cc3ccccc3)[C@H]2C1=O do in these assays?
Mdm2 MdmX PPI: 7.3; Calb FLC: 5.1; CSC inhib: -3.8; Beta cell apopt: 0.6; MPTP block: 4.2

Results for Fc1ccc(CN(Cc2ccccc2)C(c2cccs2)c2nnnn2C2CCCCC2)cc1 (stereo unspecified) ?
Mdm2 MdmX PPI: 23.5; Calb FLC: 6.4; CSC inhib: 16.4; Beta cell apopt: 93.8*; MPTP block: 6.3

What do the screens show for `COc1ccc(-c2nc(SCC(=O)Nc3cccc(S(N)(=O)=O)c3)n[nH]2)cc1`?
Mdm2 MdmX PPI: -3.5; MPTP block: -1.9

Results for O=C(Nc1ccc2c(c1)OCCO2)C1C(c2ccccc2)=Nc2ccccc2N1C(=O)c1cccnc1 (stereo unspecified) ?
MPTP block: 5.4

Results for CC(C)c1ccc2oc(-c3ccc(NC(=O)c4ncn[nH]4)cc3)nc2c1 ?
Mdm2 MdmX PPI: -37.6; Calb FLC: 88.1*; CSC inhib: 49.4; Beta cell apopt: 0.3; MPTP block: 2.7

Results for CC(C)Nc1ncnc2c1ncn2[C@H]1CN(Cc2cccs2)C[C@@H](CO)O1 ?
MPTP block: 0.0

Screens deposited in PubChem BioAssay by several laboratories.
